Measured potencies and affinities stand elsewhere. The source made the active and inactive calls.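 Rule for the calls: active = signal-lowering compounds whose fitted half-maximal concentration is at or below twice the top tested dose in every run; inconclusive = runs disagree, flat 30 to 70% inhibition, or poor curve fit; inactive = the rest.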
What follows are compounds tested against Protein S100-A4 (Homo sapiens) (UniProt P26447) (assay: human S100A4 peptide interaction inhibition curves – biochemical, fluorescence polarization, cherry-picked hits, dose response (AID 687001)). Details: FP, S100A4/TAMRA-myosin IIA peptide binding; series mostly up to 11 µM.
Sequence of Protein S100-A4 (Homo sapiens) (P26447 whole entry, looked up): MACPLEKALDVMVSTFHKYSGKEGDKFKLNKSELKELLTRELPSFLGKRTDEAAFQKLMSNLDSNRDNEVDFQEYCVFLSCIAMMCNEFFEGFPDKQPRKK

outcome, inactive:
CNC[C@@H]1OCCCC[C@@H](C)Oc2ccc(NS(=O)(=O)c3cccs3)cc2C(=O)N([C@H](C)CO)C[C@H]1C
Cc1ccc(S(=O)(=O)n2cccc2C)cc1
O=S(=O)(Nc1ccc(N2CCCCC2)cc1)c1ccc(F)cc1
C[C@@H]1CN([C@H](C)CO)C(=O)CCCn2nncc2CO[C@@H]1CN(C)S(=O)(=O)c1ccc2ccccc2c1
COc1cccc(NC(=O)CN(C)C(=O)c2ccc(N3CCCCC3)c([N+](=O)[O-])c2)c1
COc1ccccc1CNC(=O)COC(=O)CSc1ccc(Cl)cc1
C[C@H]1CCCCO[C@H](CN(C)C(=O)c2ccccc2)[C@@H](C)CN([C@@H](C)CO)C(=O)c2cc(NC(=O)NC3CCCCC3)ccc2O1
Nc1cnccc1C(=O)O
Cc1sc2nc(SCC(=O)N3CCOCC3)[nH]c(=O)c2c1-c1ccccc1
CCOC(=O)C1CCCN(C(=O)c2cc(S(=O)(=O)N3CCCCCC3)ccc2OC)C1 (centres undefined)
O=C(C[C@@H]1C[C@H]2c3cc(NS(=O)(=O)c4ccccc4)ccc3O[C@H]2[C@@H](CO)O1)N1CCOCC1
CN1C(=O)c2cc(NC(=O)c3ccccc3Cl)ccc2OC[C@@H]2O[C@@H](CC(=O)NCC(F)(F)F)CC[C@H]21
O=C(C[C@H]1CC[C@@H]2[C@H](COC[C@H](O)CN2C(=O)Nc2ccc3c(c2)OCO3)O1)N1CCN(c2ccccc2)CC1
Cc1ccc(S(=O)(=O)Nc2ccc(O)c3ccccc23)c(C)c1
COC(=O)c1ccc(NC(=O)C2CCCN2C(=O)Nc2cccc(C(C)=O)c2)cc1 (centres undefined)
O=C(C[C@@H]1CC[C@@H](NC(=O)NC2CCCC2)[C@H](CO)O1)NCc1ccc(F)cc1
Cc1cc(C)cc(OCC(=O)OCC(=O)N2CCc3ccccc32)c1
C[C@@H]1CN([C@H](C)CO)S(=O)(=O)c2ccc(C3=CCCCC3)cc2O[C@@H]1CN(C)Cc1ccccc1
COc1ccc(C=O)cc1COc1ccc2c(c1)OCO2
COc1cccc(NC(=O)N(C)C[C@H]2Oc3cc(C#CC4(O)CCCC4)ccc3S(=O)(=O)N([C@H](C)CO)C[C@H]2C)c1
C[C@@H]1CN([C@@H](C)CO)C(=O)CCCn2nncc2CO[C@@H]1CN(C)S(=O)(=O)c1ccccc1
Cc1noc(C)c1NC(=O)N(C)C[C@H]1OCCCC[C@H](C)Oc2ccc(NS(=O)(=O)c3ccc(F)cc3)cc2C(=O)N([C@H](C)CO)C[C@@H]1C
COc1ccc(C#Cc2ccc([C@H]3[C@H]4CN(C(=O)Nc5ccccc5)CCCCN4[C@H]3CO)cc2)cc1
CO[C@@H]1CN(C)C(=O)c2ccc(NC(C)=O)cc2OC[C@H](C)N(Cc2cc(F)ccc2F)C[C@@H]1C
C[C@@H]1CN([C@H](C)CO)C(=O)c2cc(NC(=O)C3CC3)ccc2O[C@@H]1CN(C)C(=O)Nc1ccc2c(c1)OCO2
CCOC(=O)N1CCN(C(=O)COc2ccc3oc4c(c3c2)CCCC4)CC1
CC1(C)CC2CC(C)(CN2/C=N/c2sc3c(c2C#N)CC(C)(C)NC3(C)C)C1 (centres undefined)
O=C(Nc1ccc(Cl)cc1)N[C@H]1CC[C@H](CCNC(=O)c2ccccc2F)O[C@@H]1CO
COc1cccc(-c2nnc(NC(=O)CCS(=O)(=O)c3ccc(F)cc3)o2)c1
COc1cccc(NC(=O)N(C)C[C@@H]2OCc3ccccc3-c3c(n(C)c4ccccc34)C(=O)N([C@@H](C)CO)C[C@@H]2C)c1
ON(CCc1ccncc1)Cc1ccccc1
CCCCN(C(=O)c1c(-c2ccccc2)noc1C)c1c(N)n(CCC)c(=O)[nH]c1=O
COc1ccc(NC(=O)N(C)C[C@H]2Oc3c(NC(=O)NC4CCCCC4)cccc3C(=O)N([C@H](C)CO)C[C@H]2C)cc1
Cc1cccc2sc(NC(=O)C3CCN(C(=O)c4ccco4)CC3)nc12
O=C(O)c1ccccc1SCCS(=O)(=O)c1ccc(Cl)cc1Cl
CCOCCCNC(=O)c1ccc2c(c1)N(CC)C(=O)c1ccccc1S2=O (centres undefined)
O=C(NCc1ccncc1)C1CCCN(S(=O)(=O)c2cc(Cl)ccc2Cl)C1 (centres undefined)
CCCCn1c(N)c(N(CC)C(=O)CSCc2ccc(C)cc2)c(=O)[nH]c1=O
COC(=O)c1ccc2c(=O)n(CCCCCC(=O)NC3CCCCC3)c(=O)[nH]c2c1
